From PubChem BioAssay (Tox21)
Values without a mark were called inactive. Results filed as inconclusive are left out. Entries that show only a call come without a potency. Calls of active or inactive are those of the source. Unless noted, calls follow the shape of the dose curve; as a rule, active = well fitted curve in the direction sought with a large enough effect in the repeat runs; inconclusive = weak or mixed curves; inactive = no such curve, though single readings can be large; an effect the other way counts as inactive or inconclusive.

Columns and labels:
[1] = qHTS assay to identify small molecule antagonists of the estrogen related receptor (ERR) signaling pathway from Tox21 library - cell viability counter screen (AID 1224834); also: nearly all actives have a fitted effect of over 30% in size
Summary of the method: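 In this quantitative HTS format, ERR cells receive compounds in DMSO and are incubated for 17.5 h at 37 C. Live-cell protease activity is then detected with CellTiter-Fluor.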

[2] = target: Luciferin 4-monooxygenase (Photinus pyralis) (UniProt P08659); test: qHTS assay to identify small molecule inhibitors of firefly luciferase (AID 1224835); also: nearly all actives have a fitted effect of over 25% in size; also: potency is read from the fitted curve at half-maximal effect
Summary of the method: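 Quantitative HTS format; KM concentrations of both substrates. Purified P. pyralis FLuc activity quantified from luminescence images.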

[3] = qHTS assay to identify small molecule agonists of the constitutive androstane receptor (CAR) signaling pathway - cell viability counter screen (AID 1224836); also: nearly all actives have a fitted effect of over 45% in size
Summary of the method: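 Compound titrations (15 concentrations) went onto HepG2-CYP2B6-hCAR cells 4 h after seeding, alongside PK11195 at a final 0.75 uM; a 23 h, 37 C/5% CO2 incubation preceded CellTiter-Fluor viability measurement.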

[4] = qHTS assay to identify small molecule antagonists of the constitutive androstane receptor (CAR) signaling pathway - cell viability counter screen (AID 1224837); also: nearly all actives have a fitted effect of over 45% in size
Summary of the method: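 In quantitative HTS format, compounds at 15 concentrations were applied to HepG2 cells double-transfected with hCAR and CYP2B6-2.2kb under 50 nM CITCO stimulation; live-cell protease activity was read after 23 hr via CellTiter-Fluor.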

[5] = target: Nuclear receptor subfamily 1 group I member 3 (Homo sapiens) (UniProt Q14994); test: qHTS assay to identify small molecule antagonists of the constitutive androstane receptor (CAR) signaling pathway (AID 1224838); also: nearly all actives have a fitted effect of over 40% in size; also: potency is read from the fitted curve at half-maximal effect
Summary of the method: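 CITCO-stimulated (50 nM final) HepG2 cells stably transfected with hCAR and CYP2B6-2.2kb luciferase were exposed to compounds at 15 concentrations for 24 h at 37 C/5% CO2. A luciferase reagent was added and luminescence recorded after 30 min.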

[6] = target: Nuclear receptor subfamily 1 group I member 3 (Homo sapiens) (UniProt Q14994); test: qHTS assay to identify small molecule agonists of the constitutive androstane receptor (CAR) signaling pathway (AID 1224839); also: nearly all actives have a fitted effect of over 15% in size; also: potency is read from the fitted curve at half-maximal effect;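 as to activation: HepG2 cells stably carrying human CAR and a CYP2B6 luciferase reporter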
Summary of the method: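 In this screen, CAR-driven CYP2B6 promoter activity is measured by luminescence in HepG2-CYP2B6-hCAR cells after 24 h with test compounds and 0.75 uM PK11195 (final concentration).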

[7] = target: Thyrotropin receptor (Homo sapiens) (UniProt P16473); test: qHTS assay to identify small molecule agonists of the thyroid stimulating hormone receptor (TSHR) signaling pathway (AID 1224843; calls by dose curve; also: nearly all actives have a fitted effect of over 45% in size)
Summary of the method: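 Compounds are titrated over 15 concentrations, in triplicate, onto TSHR-HEK293 cells seeded at 800/well. Plates sit 30 min at room temperature before cAMP-d2 and anti-cAMP cryptate are added; signal is read after a further hour.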

[8] = qHTS assay to identify small molecule agonists of H2AX (AID 1224845; active = well fitted activation curve with a large enough effect in the signal ratio in the repeat runs, not every such curve was filed as active; the % refers to the signal ratio; also: potency is read from the fitted curve at half-maximal effect)
Summary of the method: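 Wild-type CHO-K1 cells plated overnight, then exposed 3 hr at 37C to compounds at 15 concentrations (0.76% DMSO). Lysed, then HTRF anti-pH2AX(S139)-cryptate/anti-H2AX-d2 detection after 24 hr at room temperature; emissions 665 and 620 nm.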

[9] = qHTS assay to identify small molecule agonists of the hypoxia (HIF-1) signaling pathway (AID 1224846; active = well fitted activation curve with a large enough effect in the signal ratio in the repeat runs, not every such curve was filed as active; the % refers to the signal ratio)
Summary of the method: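 In ME-180 cells bearing an HRE-bla construct, 17 h treatment with DMSO-dissolved compounds at 37C was followed by CCF4-AM loading to quantify reporter induction.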

[10] = qHTS assay to identify small molecule agonists of H2AX - cell viability counter screen (AID 1224847; calls by dose curve; also: top concentration of the series differs between compounds; nearly all actives have a fitted effect of over 30% in size)
Summary of the method: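 Read-out: CellTiter-Glo luminescence, 30 min RT. Cells: wild-type CHO-K1, 1000/well, 10% FBS, plated overnight at 37C. Treatment: 15 concentrations, 3 hr, 37C, 0.76% DMSO.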

[11] = qHTS RealTime-Glo MT Cell Viability Assay in HepG2 cells - 24 hour (AID 1224867); also: nearly all actives have a fitted effect of over 50% in size
Summary of the method: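 Cell number in HepG2 cultures estimated from NanoLuc luminescence generated by metabolic reduction of a prosubstrate by living cells. The homogeneous, nonlytic format allowed repeated reads at 0, 8, 16, 24, 32 and 40 h of compound exposure.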

[12] = qHTS RealTime-Glo MT Cell Viability Assay in HEK293 cells - 32 hour (AID 1224868); also: top concentration of the series differs between compounds; nearly all actives have a fitted effect of over 50% in size
Summary of the method: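 Homogeneous bioluminescent viability format in HEK293 cells (600 cells/well). Following 5 h at 37 C/5% CO2, 23 nL compound was pintooled; the signal was measured repeatedly during 40 h incubation.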

[13] = A CellTox Green Cytotoxicity Assay to monitor cytotoxicity in HEK293 cells - 0 hour (AID 1224869); also: nearly all actives have a fitted effect of over 50% in size
Summary of the method: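 Homogeneous no-lysis format: HEK293 cell suspension mixed with CellTox Green reagent, seeded, incubated 5 h at 37 C/5% CO2, then dosed by pintool with compound in DMSO.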

[14] = qHTS assay to identify small molecule antagonists of the estrogen related receptor signaling pathway with the pleiotropic PPARgamma coactivator (PGC) from Tox21 10K library - cell viability counter screen (AID 1224840; active = well fitted cell-killing curve with a large enough effect in the repeat runs, not every such curve was filed as active; also: nearly all actives have a fitted effect of over 40% in size)
Summary of the method: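 Viability counter screen, PGC/ERR cells: 17.5 h compound exposure at 37 C, CellTiter-Fluor fluorescence endpoint.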

[15] = qHTS assay to identify small molecule agonists of the hypoxia (HIF-1) signaling pathway - cell viability counter screen (AID 1224844; calls by dose curve; also: nearly all actives have a fitted effect of over 50% in size; also: potency is read from the fitted curve at half-maximal effect)
Summary of the method: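 Same wells as the HIF-1 reporter screen; ME-180 cells carrying HRE-bla, 17 hr treatment at 37C; CellTiter-Glo luminescence read after 30 min at room temperature.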

[16] = qHTS assay to identify small molecule antagonists of the estrogen related receptor signaling pathway with the pleiotropic PPARgamma coactivator (PGC) from Tox21 10K library (AID 1224841; call rule not given here)
Summary of the method: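 In the PGC/ERR line, DMSO solutions of test chemicals are pin-delivered to 2,000 cells/well six hours after dispensing. Following eighteen hours' incubation, One-Glo reagent is added and luminescence recorded.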

[17] = qHTS assay to identify small molecule agonists of the estrogen related receptor signaling pathway with the pleiotropic PPARgamma coactivator (PGC) from Tox21 10K library (AID 1224842); also: nearly all actives have a fitted effect of over 15% in size; also: potency is read from the fitted curve at half-maximal effect
Summary of the method: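 PGC/ERR reporter cells (NTP line) were seeded 2,000 per well, rested 6 h at 37 C/5% CO2, then pin-dosed with compounds in DMSO for 18 h at 37 C; luciferase read by One-Glo luminescence after 30 min at room temperature.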

[18] = qHTS assay to identify small molecule antagonists of the estrogen related receptor (ERR) signaling pathway from Tox21 library (AID 1224848); also: nearly all actives have a fitted effect of over 50% in size
Summary of the method: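 First, 2,000 ERR cells per well were plated and held 6 h at 37 C/5% CO2. Next, compounds in DMSO were pinned in and left 18 h at 37 C. Finally, ONE-Glo was added and luminescence read after 30 min at room temperature.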

[19] = qHTS assay to identify small molecule agonists of the estrogen related receptor (ERR) signaling pathway from Tox21 library (AID 1224849; calls by dose curve; also: nearly all actives have a fitted effect of over 15% in size); settings: ERR reporter cell line, ONE-Glo luciferase, 18 h; at 92.4 µM (top of the series) unless noted
Summary of the method: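 Reporter cells (ERR, NTP source) treated with Tox21 10K compounds 18 h, 37 C. Readout: ONE-Glo luminescence, 30 min RT.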

Sequence of Thyrotropin receptor (Homo sapiens) (P16473 whole entry, looked up): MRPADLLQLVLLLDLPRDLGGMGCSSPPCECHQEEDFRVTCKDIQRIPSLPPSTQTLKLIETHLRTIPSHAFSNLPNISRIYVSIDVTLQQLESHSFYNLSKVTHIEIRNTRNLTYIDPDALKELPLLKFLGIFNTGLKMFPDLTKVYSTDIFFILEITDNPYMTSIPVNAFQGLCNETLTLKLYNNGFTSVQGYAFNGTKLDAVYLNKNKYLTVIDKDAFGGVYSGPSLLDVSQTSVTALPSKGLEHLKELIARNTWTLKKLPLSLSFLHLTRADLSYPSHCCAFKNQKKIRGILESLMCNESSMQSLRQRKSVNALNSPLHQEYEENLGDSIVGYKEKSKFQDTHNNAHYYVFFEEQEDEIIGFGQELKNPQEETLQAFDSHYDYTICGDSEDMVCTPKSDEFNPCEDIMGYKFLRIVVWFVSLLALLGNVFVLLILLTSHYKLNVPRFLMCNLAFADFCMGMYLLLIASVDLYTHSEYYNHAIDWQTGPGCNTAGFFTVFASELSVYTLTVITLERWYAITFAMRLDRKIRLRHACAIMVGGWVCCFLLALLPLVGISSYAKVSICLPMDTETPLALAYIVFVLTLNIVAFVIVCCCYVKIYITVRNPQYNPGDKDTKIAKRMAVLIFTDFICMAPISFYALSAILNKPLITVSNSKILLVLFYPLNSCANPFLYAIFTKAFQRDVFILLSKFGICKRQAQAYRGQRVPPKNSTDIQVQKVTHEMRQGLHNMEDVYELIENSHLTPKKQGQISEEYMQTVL
Sequence of Luciferin 4-monooxygenase (Photinus pyralis) (P08659 whole entry, looked up): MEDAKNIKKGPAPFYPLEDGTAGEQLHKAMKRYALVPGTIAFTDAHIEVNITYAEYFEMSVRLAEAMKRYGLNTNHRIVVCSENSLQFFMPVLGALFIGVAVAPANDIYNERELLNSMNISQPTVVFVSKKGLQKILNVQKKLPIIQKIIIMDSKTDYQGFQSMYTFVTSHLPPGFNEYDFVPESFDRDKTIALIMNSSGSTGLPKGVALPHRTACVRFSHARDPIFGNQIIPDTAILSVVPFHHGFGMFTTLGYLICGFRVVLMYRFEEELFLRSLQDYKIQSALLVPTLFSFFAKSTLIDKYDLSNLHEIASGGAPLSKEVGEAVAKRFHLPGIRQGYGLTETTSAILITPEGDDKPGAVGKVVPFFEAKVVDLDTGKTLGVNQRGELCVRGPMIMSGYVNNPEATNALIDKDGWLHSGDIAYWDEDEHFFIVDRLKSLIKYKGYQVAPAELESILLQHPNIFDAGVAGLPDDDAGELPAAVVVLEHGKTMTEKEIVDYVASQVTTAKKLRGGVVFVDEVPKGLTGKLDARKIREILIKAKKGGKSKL
Sequence of Nuclear receptor subfamily 1 group I member 3 (Homo sapiens) (Q14994 whole entry, looked up): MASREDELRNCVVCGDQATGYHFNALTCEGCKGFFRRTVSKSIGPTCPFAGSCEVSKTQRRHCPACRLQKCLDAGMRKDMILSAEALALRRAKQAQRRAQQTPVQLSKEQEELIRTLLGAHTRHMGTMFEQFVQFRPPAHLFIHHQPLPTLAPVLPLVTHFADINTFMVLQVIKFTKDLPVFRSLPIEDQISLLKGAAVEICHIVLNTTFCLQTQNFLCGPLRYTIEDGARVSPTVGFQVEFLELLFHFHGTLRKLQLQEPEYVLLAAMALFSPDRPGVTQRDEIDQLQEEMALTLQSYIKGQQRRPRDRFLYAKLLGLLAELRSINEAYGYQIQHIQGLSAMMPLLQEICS

Structure (SMILES)	Potency [1]	Potency [2]	Potency [3]	Potency [4]	Potency [5]	Potency [6]	Potency [7]	Potency [8]	outcome [9]	Potency [10]	outcome [11]	Potency [12]	Potency [13]	Potency [14]	Potency [15]	Potency [16]	Potency [17]	Potency [18]	activity change, positive = activation [19]
CCCOC(C)=O	inactive	inactive	inactive	inactive	inactive	inactive	inactive	inactive	inactive	inactive	inactive	inactive	inactive	–	–	–	–	–	–
O=C(O)CCc1nc2ccccc2[nH]1	inactive	inactive	inactive	inactive	inactive	–	–	inactive	inactive	inactive	inactive	inactive	inactive	inactive	inactive	–	–	–	–
Nc1ccc(C(=O)Oc2ccccc2)c(O)c1	inactive	13.8 µM (active)	inactive	inactive	inactive	–	inactive	inactive	inactive	inactive	inactive	inactive	inactive	inactive	inactive	inactive	13.3 µM (active)	inactive	83.9% [at 42.5 µM] (active)
CCOC(=O)CC(O)(CC(=O)OCC)C(=O)OCC	inactive	inactive	inactive	inactive	inactive	–	inactive	inactive	inactive	inactive	inactive	–	inactive	inactive	–	–	–	–	–
CC(C)=CCCC(C)C=O (configuration not stated)	inactive	inactive	inactive	inactive	inactive	inactive	inactive	inactive	inactive	inactive	inactive	inactive	inactive	inactive	–	–	–	–	–
O=C(O)COCC(=O)O	inactive	inactive	inactive	inactive	inactive	inactive	inactive	inactive	inactive	inactive	inactive	inactive	inactive	–	inactive	–	–	–	–
Cc1c(Nc2ncccc2C(=O)O)cccc1C(F)(F)F	inactive	17.4 µM (active)	inactive	inactive	inactive	–	inactive	inactive	–	inactive	inactive	inactive	inactive	–	–	–	–	–	–
C=C[Si]1(C)O[Si](C)(C=C)O[Si](C)(C=C)O[Si](C)(C=C)O1 (configuration not stated)	inactive	inactive	inactive	inactive	inactive	inactive	inactive	inactive	inactive	inactive	inactive	inactive	inactive	–	inactive	–	–	–	–
O=C(c1ccc(Cl)cc1)c1ccc(Cl)cc1	inactive	inactive	inactive	inactive	inactive	–	–	inactive	inactive	–	inactive	inactive	inactive	inactive	inactive	–	–	–	–
O=C1CCCN1CCO	inactive	inactive	inactive	inactive	–	inactive	inactive	inactive	–	inactive	inactive	inactive	inactive	inactive	21.9 µM (active)	–	–	–	–
C1CCN(CN2CCCCC2)CC1	inactive	inactive	inactive	inactive	–	inactive	inactive	inactive	inactive	inactive	inactive	inactive	inactive	inactive	inactive	–	–	–	–
CC(C)(C)N	inactive	inactive	inactive	inactive	–	inactive	inactive	inactive	inactive	inactive	inactive	inactive	inactive	inactive	–	–	–	–	–
CCC(=O)O[C@@H]1C[C@H]2CC[C@]1(C)C2(C)C	inactive	inactive	inactive	inactive	–	inactive	–	inactive	inactive	inactive	inactive	inactive	inactive	inactive	inactive	–	inactive	inactive	0.21%
CCCCCCCCCCCCCCCCN	inactive	inactive	inactive	inactive	inactive	inactive	inactive	inactive	inactive	inactive	inactive	inactive	–	–	inactive	–	–	–	–
CCCCOC(=O)CC#N	inactive	inactive	inactive	inactive	–	inactive	inactive	inactive	inactive	inactive	inactive	inactive	inactive	inactive	inactive	–	–	–	–
CCCCCCCCC(=O)OCC(C)OC(=O)CCCCCCCC (configuration not stated)	inactive	inactive	inactive	inactive	inactive	inactive	–	inactive	inactive	inactive	inactive	inactive	inactive	–	inactive	–	–	–	–
Nc1nc(Cl)nc2c1ncn2[C@H]1C[C@H](O)[C@@H](CO)O1	inactive	inactive	inactive	inactive	0.121 µM (active)	inactive	–	14.1 µM (active)	–	–	inactive	inactive	inactive	inactive	inactive	–	–	–	–
CCCCCCCCOCCCN	inactive	inactive	inactive	inactive	–	inactive	inactive	inactive	inactive	inactive	inactive	inactive	inactive	inactive	inactive	–	–	–	–
CCC(C(=O)O)c1ccc(N2Cc3ccccc3C2=O)cc1 (configuration not stated)	inactive	9.77 µM (active)	inactive	inactive	inactive	5.96 µM (active)	–	inactive	inactive	inactive	inactive	inactive	inactive	inactive	inactive	–	–	–	–
